Results taken from PubChem BioAssay (NCI).
This is part of a sample that, as a whole, favours compounds with a hit. Of some 79,000 tested, about 15% had one in any assay. Active and inactive are the calls of the source. No stated cut-off is given here; in the data, active means growth inhibition above about 70%; inactive means the rest.

What was measured:
[1] = NCI Yeast Anticancer Drug Screen. Data for the rad50 strain (AID 155);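 further: 0% = growth of vehicle-only cultures of the same strain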; settings: S. cerevisiae rad50 strain growth inhibition; at 50.0 µM; active compounds read high
In short: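 A DNA repair-deficient yeast mutant serves as the test organism; compound-induced growth inhibition is calculated against vehicle-treated cells.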

[2] = NCI Yeast Anticancer Drug Screen. Data for the mec2-1 strain (AID 157); settings: S. cerevisiae mec2-1 strain, at 50.0 µM, active compounds read high
In short: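 Growth inhibition is read against vehicle-treated controls after compound exposure of the mec2-1 yeast strain, which is defective in DNA damage repair or cell cycle control.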

[3] = NCI Yeast Anticancer Drug Screen. Data for the sgs1 mgt1 strain (AID 161);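 further: 0% = growth of cultures given vehicle only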; settings: S. cerevisiae sgs1 mgt1 strain, at 50.0 µM, active compounds read high
In short: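 This yeast growth screen uses a strain with defined DNA-repair lesions; compound-treated growth is compared with vehicle-treated growth.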

[4] = NCI Yeast Anticancer Drug Screen. Data for the cln2 rad14 strain (AID 165);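 further: 0% = growth equal to vehicle treated cultures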; settings: S. cerevisiae cln2 rad14 strain, at 50.0 µM, active compounds read high
In short: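 Growth inhibition, relative to vehicle-treated controls, is the read-out. The test organism is a yeast strain with defined genetic alterations, cln2 rad14.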

[5] = NCI Yeast Anticancer Drug Screen. Data for the bub3 strain (AID 167); settings: S. cerevisiae bub3 mutant strain, at 50.0 µM, active compounds read high
In short: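 Inhibition values come from growth of compound-treated mutant yeast normalised to vehicle-treated controls.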

[6] = NCI Yeast Anticancer Drug Screen. Data for the mlh1 rad18 strain (AID 175); settings: S. cerevisiae mlh1 rad18 strain growth inhibition; at 50.0 µM; active compounds read high
In short: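 Cells of a genetically altered yeast strain, deficient in DNA damage repair, were treated with compound. Their growth was then compared with that of vehicle-treated cultures to give inhibition.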

Measured: growth inhibition

CCOC(=O)N1N=C(c2ccccc2)OC2(N3CCOCC3)CCC(C(C)(C)C)CC12 (stereo unspecified)
inactive: [1] 12.8% | [2] 5.1% | [3] 4.6% | [4] 5% | [5] -3% | [6] -2.4%

CC(=O)CC(C)(C)NNS(=O)(=O)c1ccc(C)cc1
inactive: [1] 7.8% | [2] -0.65% | [3] -4.1% | [4] -20.9% | [5] 5.35% | [6] -13.6%

N=c1oc2cc(O)ccc2cc1C(=O)NCc1ccccc1
inactive: [1] 17.8% | [2] 27.4% | [3] -2.9% | [4] 20.4% | [5] -8.25% | [6] -7.15%

CCCCN(CCCC)CC(O)c1cc(-c2ccc(C(F)(F)F)cc2)nc(-c2ccc(C(F)(F)F)cc2)c1 (stereo unspecified)
active: [6] 82.3%
inactive: [1] 25% | [2] 2.45% | [3] 2.2% | [4] -24.2% | [5] -33.8%

O=P1(O)Oc2ccc3ccccc3c2-c2c(ccc3ccccc23)O1
inactive: [1] -0.4% | [2] 30.3% | [3] -6.1% | [4] -16.9% | [5] 19.4% | [6] 15.7%

Cn1ccc(=O)c2ccccc21
inactive: [1] 3.1% | [2] -1% | [3] -8.55% | [4] 3.45% | [5] 6.1% | [6] 1.9%

COCc1cc(=O)c(OC)cn1CCO
inactive: [1] -40.5% | [2] -17.9% | [3] -25.9% | [4] -63.1% | [5] 0% | [6] -5.2%

O=C(O)c1cccc(C(=O)O)c1C(=O)O.[NH-]C1CCCCC1[NH-].[Pt+2]
inactive: [1] -17.8% | [2] 0.1% | [3] -15.5% | [4] 22.1% | [5] 7.8% | [6] -34.3%

CC1(C)OC2C(=O)O[C@H](CO)C2O1 (stereo partly specified)
inactive: [1] -2.7% | [2] 9.5% | [3] -2.9% | [4] 24.6% | [5] 7.3% | [6] 16.4%

COC1=Cc2nc3ccccc3nc2OC1(C)C
inactive: [1] -13.2% | [2] 3.15% | [3] 10.6% | [4] -16.4% | [5] 17.8% | [6] 3.75%

NNc1cc(=O)[nH]c(N)n1
inactive: [1] -17.6% | [2] -18.6% | [3] -31.2% | [4] -19.1% | [5] -6.95% | [6] -29.9%

OCCOc1ccc(OCCO)cc1
inactive: [1] -2.1% | [2] -5.65% | [3] -8.95% | [4] -39.7% | [5] 9.9% | [6] -8.45%

c1cc(CCc2ccncc2)ccn1
inactive: [1] 21.9% | [2] -16.1% | [3] 2.5% | [4] 3.6% | [5] 1.3% | [6] 22.4%

O=C(NCCCCCCCCCNC(=O)C12CC3CC(CC(C3)C1)C2)C12CC3CC(CC(C3)C1)C2
inactive: [1] 23.2% | [2] 9.2% | [3] 21.7% | [4] 29.5% | [5] -1.55% | [6] 28.4%

OC1CSCCCSCC(O)CSCCCSC1 (stereo unspecified)
inactive: [1] 1.7% | [2] 10.9% | [3] 3.4% | [4] -2.5% | [5] 0.2% | [6] 8%

CNC(=O)N(C)C(C)=O
inactive: [1] -6.15% | [2] -1.25% | [3] 0% | [4] -3.25% | [5] -5.15% | [6] 4.9%

CCOc1ccc(-c2nc(-c3oc4ccccc4c(=O)c3OC(C)=O)cs2)cc1
inactive: [1] -5.25% | [2] 1% | [3] 1.85% | [4] -2.85% | [5] -5.9% | [6] 9.4%

S=C1NCCN1c1ccc(Cl)cc1
inactive: [1] -16.4% | [2] -16.1% | [3] -20.4% | [4] -21.8% | [5] -30.5% | [6] 5.55%

O=C(CCC(O)c1ccccc1)c1ccccc1 (stereo unspecified)
inactive: [1] -13.6% | [2] -12.3% | [3] -9.3% | [4] -10.9% | [5] 0% | [6] 2.35%

COC(=O)c1cc(CC2Cc3cc4c(cc3C2)CCC4)cc2c1CCC2
inactive: [1] -16.7% | [2] -8.85% | [3] -29.1% | [4] 15.3% | [5] 0.7% | [6] -1.25%

O=C(Nc1ccccc1)c1ccccc1C(O)(c1ccccc1)c1ccc(Cl)cc1 (stereo unspecified)
active: [1] 84.7% | [3] 77%
inactive: [2] 14% | [4] 11.1% | [5] 52% | [6] 56.3%

O=C1CCc2cc3c(cc21)CC1(Cc2cc4c(cc2C1)CCCC4)C3
inactive: [1] -28.4% | [2] -8.8% | [3] -22.2% | [4] -18.1% | [5] 17.2% | [6] -20.3%

CCOC(=O)C1CCC(=O)N1Cc1c[nH]c2ccccc12 (stereo unspecified)
inactive: [1] 3.2% | [2] -12.7% | [3] -5.1% | [4] 1% | [5] 21.4% | [6] -14.7%

COc1ccc(/C=C2/C[N+](C)(C)C/C(=C/c3ccc(OC)cc3)C2=O)cc1
inactive: [1] 10.3% | [2] 11.8% | [3] -7.15% | [4] 6.15% | [5] 16.4% | [6] -2.25%

COC(=O)C1=CCS(=O)(=O)C1
inactive: [1] -7.45% | [2] -7.8% | [3] -4.3% | [4] 6.1% | [5] 15% | [6] -9.5%

CC1(c2ccc(Cl)cc2)NC(=O)N(CC(=O)Nc2ccccc2)C1=O (stereo unspecified)
inactive: [1] 7.1% | [2] 13.9% | [3] 2.65% | [4] -7.95% | [5] -12.1% | [6] 14.2%

COc1ccc(C(CN(C)C(C)C)OC(=O)C(c2ccccc2)c2ccccc2)cc1OC (stereo unspecified)
inactive: [1] -14.1% | [2] -6.85% | [3] -12.6% | [4] -8.25% | [5] 1.25% | [6] -17.5%

C[Si](C)(C)O[Si](C)(C)CCl
inactive: [1] -28.9% | [2] -12.4% | [3] -3.1% | [4] -10.2% | [5] -6.2% | [6] -34.2%

CC(C)(C)CC(C)(C)c1c(O)cc(O)cc1Cl
active: [1] 99% | [2] 99.3% | [3] 94.8% | [4] 99% | [5] 99.2% | [6] 99.2%

CCCCCCCCCCCCCCCCCCC1=C(O)C(=O)C=C(OC)C1=O
inactive: [1] 18.2% | [2] -6.5% | [3] -3.05% | [4] -2.4% | [5] 4.4% | [6] 8.75%

CCOC(=O)/C(F)=C/c1cccc(C)c1
inactive: [1] -5.05% | [2] -23% | [3] -17.9% | [4] -4.7% | [5] -5.45% | [6] -3.1%

CCOc1ccccc1C(=O)Nc1cc(Cl)ccc1Cl
inactive: [1] 6.8% | [2] -18.1% | [3] -7.45% | [4] -4.8% | [5] -15.1% | [6] 2.85%

CCCCCC(=O)C(C)=O
inactive: [1] -22.8% | [2] -5.9% | [3] -0.9% | [4] -20.8% | [5] -20.8% | [6] -12.2%

CCOC(=O)/C=C\[C@H]1OC(C)(C)O[C@H]1[C@H](O)[C@H]1COC(C)(C)O1
inactive: [1] -22.3% | [2] -14.1% | [3] -15.4% | [4] 38% | [5] -11.8% | [6] -9.6%

CC(=O)Nc1ccc(C(=O)NN2C(=O)C(Cl)C2c2ccccc2O)cc1 (stereo unspecified)
inactive: [1] -24.8% | [2] -16.3% | [3] -45.9% | [4] 0.15% | [5] -38.1% | [6] -32.9%

O=S(O)CCCSSSCCCS(=O)O
inactive: [1] 26.1% | [2] 20.9% | [3] 45.5% | [4] 37% | [5] 20% | [6] 38.6%

Cc1ccc(NC(=O)COc2cc(Cl)c(Cl)cc2Cl)c([N+](=O)[O-])c1
inactive: [1] -28.9% | [2] -4.8% | [3] -11.8% | [4] -0.55% | [5] -0.2% | [6] -0.4%

CSc1ncc(C#N)c2nc(-c3ccccc3)nn12
inactive: [1] 5.6% | [2] 13.9% | [3] 3.35% | [4] 8.1% | [5] 12.1% | [6] 18.3%

CC1(C)Cc2oc(=Nc3ccccc3)n(-c3ccccc3)c(=O)c2C1
inactive: [1] 9.95% | [2] 2.15% | [3] 1.9% | [4] -13.2% | [5] 4.6% | [6] 0.15%

CCCN1CN(C(C(=O)N[C@@H]2C(=O)N3C(C(=O)O)=C(C)CSC23)c2ccc(O)cc2)CSC1=S (stereo partly specified)
inactive: [1] 11.8% | [2] 7.15% | [3] 10.2% | [4] -25.8% | [5] -23.6% | [6] 34.4%

S=c1ncnc2cc3[nH][nH]cc3cc12
inactive: [1] 1.95% | [2] 2.5% | [3] -5.35% | [4] -33.5% | [5] -7.95% | [6] -2.25%
